This is an account of results in PubChem BioAssay (NCATS).

The test system of experiment [1] is CRL-7250. As to the kind of experiment: Cytotoxic Profiling of Annotated Libraries Using Quantitative High-Throughput Screening (AID 1296008). Also: potency is read from the fitted curve at half-maximal effect. As to max response: % is scaled to controls: 0 for no effect and ±100 for the full control effect. To be noted: Five cell lines viability, CellTiter-Glo ATP luminescence, 48-72 h; max response: stronger effect = lower value. In outline: (§1)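 Compounds were pin-transferred onto cells and incubated 48 or 72 hr at 37 degree Celsius, 95% humidity. CellTiter-Glo was added, plates sat 10 min at room temperature, then ATP-coupled luminescence was imaged as the viability read-out.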
A general note: In ATP-based viability assays light output follows the ATP content of the culture.

Experiment [2] deals with HEK293. The description is as above. To be noted: Five cell lines viability, CellTiter-Glo ATP luminescence, 48-72 h; max response: stronger effect = lower value. In outline:
as §1

Experiment [3] has as its system HaCat. The experiment is described as above. To be noted: Five cell lines viability, CellTiter-Glo ATP luminescence, 48-72 h; max response: stronger effect = lower value. An outline of the steps: as §1
For experiment [4], the system named is KB-3-1. The experiment is described as above. To be noted: Five cell lines viability, CellTiter-Glo ATP luminescence, 48-72 h; max response: stronger effect = lower value. In outline:
as §1

The subject of experiment [5] is NIH3T3. The experiment is described as above. To be noted: Five cell lines viability, CellTiter-Glo ATP luminescence, 48-72 h; max response: stronger effect = lower value. An outline of the steps:
as §1

The subject of experiment [6] is HACAT. As to the kind of experiment: qHTS assay to identify novel small-molecules to repurpose for Merkel cell carcinoma treatment (AID 1296009). To be noted: MCC and control cell lines, CellTiter-Glo viability, 72 h; at 44.8 µM (top of the series) unless noted. An outline of the steps: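 qHTS format: cells treated with library compounds in DMSO across 8 (NPC) or 11 (MIPE) concentrations. Readout after 72 hr at 37 degree celsius was CellTiter-Glo luminescence.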
(qHTS replaces the single test concentration by a dilution series.)

The structures appear in SMILES notation. Results filed as inconclusive are left out. A number with no mark means an inactive call. The source made the active and inactive calls. Calls follow the shape of the dose curve; as a rule, active = well fitted inhibition curve with a large enough effect; inconclusive = small, poorly fitted or top-dose-only effect; inactive = flat fitted curve, though single readings scatter.
Also: nearly all actives have a fitted effect of over 60% in size.

For `O=C(C[C@@H]1CC=CCCC(=O)O[C@H](c2ccccc2)CNC1=O)NCc1ccc(Cl)cc1`, the outcome in experiment [1], in experiment [3], in experiment [4] and in experiment [6] was inactive. In addition, the max response in experiment [2] was -3.28%; in experiment [5], -2.63%.

On to `C[C@H](CCC(=O)O)[C@H]1CC[C@H]2[C@@H]3[C@H](O)C[C@@H]4C[C@H](O)CC[C@]4(C)[C@@H]3CC[C@]12C`, for which the max response is 2.36% in experiment [1], -7.11% in experiment [2] and 1.89% in experiment [4]. For the same compound, the compound was classed as inactive in experiment [3], in experiment [5] and in experiment [6].

`Cn1cc(C=CC(=O)c2cccc(F)c2)cc1C=CC(=O)NO`: in experiment [1], the max response is -7.49%. The outcome in experiment [2], in experiment [3], in experiment [4], in experiment [5] and in experiment [6] was inactive.

As to `CCN(C(=O)c1c(O)c2c(Cl)cccc2n(C)c1=O)c1ccccc1`, the figures for the Potency in experiment [1] and in experiment [2] were 5.9 µM (active) and 4.18 µM (active), respectively. Moreover, the call in experiment [3] and in experiment [6] was inactive. The values for the max response in experiment [4] and in experiment [5] were 3.28% and -5.88%, respectively.

`O=C(O)CCCCC(CCSCc1ccccc1)SCc1ccccc1` (centres undefined): the max response in experiment [1] is 0.756%; in experiment [2], -0.529%; in experiment [5], 2.24%. Besides, the compound was called inactive in experiment [3], in experiment [4] and in experiment [6].

Turning to `C[N+]1(C)[C@@H]2C[C@@H](OC(=O)C(O)(c3cccs3)c3cccs3)C[C@H]1[C@@H]1O[C@@H]12`, the compound was classed as inactive in experiment [1], in experiment [3], in experiment [4] and in experiment [6]. For the same compound, the max response in experiment [2] was -10%; in experiment [5], -6.05%.

For the compound `Oc1cc2c(cc1O)C1c3ccc(O)c(O)c3OCC1(O)C2` (centres undefined), the max response in experiment [1] was 1.81%; in experiment [2], 1.47%; in experiment [4] it was 7.88%. Moreover, the outcome in experiment [3], in experiment [5] and in experiment [6] was inactive.

Turning to `O=C(NNC(=O)c1ccc(CNS(=O)(=O)c2ccc(F)c(Cl)c2)cc1)c1ccccc1`, the call in experiment [1], in experiment [3], in experiment [5] and in experiment [6] was inactive. Further, the max response is 4.45% in experiment [2] and 0.725% in experiment [4].

Regarding `NC(=O)c1cccc(-c2cccc(OC(=O)NC3CCCCC3)c2)c1`, the result in experiment [1], in experiment [3], in experiment [5] and in experiment [6] was inactive. In addition, the max response is -9.31% in experiment [2] and 6.26% in experiment [4].

Regarding `Nc1nc(=O)n([C@H]2CSC(CO)O2)cc1F` (some centres undefined), the results for the max response in experiment [1] and in experiment [4] were -8.43% and 9.64%, respectively. Moreover, the compound was called inactive in experiment [2], in experiment [3], in experiment [5] and in experiment [6].

Take `COC(=O)[C@@H]1CC2=CC(=O)CC[C@]2(C)[C@@]23O[C@@H]2C[C@@]2(C)[C@H](CC[C@@]24CCC(=O)O4)[C@@H]13`: the max response in experiment [1] is -3.2%. In addition, the result in experiment [2], in experiment [3], in experiment [4], in experiment [5] and in experiment [6] was inactive.

In the case of `CC(=O)O[C@]1(C(C)=O)CC[C@H]2[C@@H]3C=C(C)C4=CC(=O)CC[C@]4(C)[C@@H]3CC[C@@]21C`, the compound was classed as inactive in experiment [1] and in experiment [4]. In addition, the figures for the max response in experiment [2] and in experiment [5] were -9.75% and 4.47%, respectively. The outcome in experiment [3] and in experiment [6] was “inactive; activator” each time.

As to `COc1cc(C)c(C=CC(C)=CC=CC(C)=CC(=O)O)c(C)c1C`, the max response in experiment [1] is -4.27%; in experiment [2] it was -16.6%; in experiment [5], -4.41%. Further, the outcome in experiment [3], in experiment [4] and in experiment [6] was inactive.

Turning to `COc1cc(OC)c(NC(=O)Nc2cc(C)on2)cc1Cl`, the max response in experiment [1] was -0.274%; in experiment [2], -18.7%; in experiment [4] it was 3.5%; in experiment [5], 2.83%. For the same compound, the compound was classed as inactive in experiment [3] and in experiment [6].

On to `C[C@@H](NCc1cc2ccccc2[nH]1)c1cccc2ccccc12`, for which the max response is 3.32% in experiment [1], -2.05% in experiment [2], 3.8% in experiment [4] and 2.38% in experiment [5]. In addition, the result in experiment [3] and in experiment [6] was inactive.

On to `C[C@]12C=CC(=O)N[C@@H]1CC[C@H]1[C@H]3CC[C@@H](C(=O)Nc4cc(C(F)(F)F)ccc4C(F)(F)F)[C@@]3(C)CC[C@@H]12`, for which the max response was -6.18% in experiment [1], -11% in experiment [2] and -3.32% in experiment [4]. For the same compound, the call in experiment [3], in experiment [5] and in experiment [6] was inactive.

For `c1coc(CNc2ncnc3nc[nH]c23)c1`, the outcome in experiment [1], in experiment [2], in experiment [3] and in experiment [6] was inactive. The max response in experiment [4] was -3.01%; in experiment [5], 0.142%.

In the case of `C[C@@H]1C(=O)O[C@H]2CC34[C@H]5C[C@@H](C(C)(C)C)C36[C@H](OC(=O)[C@@H]6O)O[C@@]4(C(=O)O5)[C@]21O` (some centres undefined), the compound was classed as inactive in experiment [1], in experiment [3], in experiment [5] and in experiment [6]. In addition, the max response was 3.06% in experiment [2] and 2.09% in experiment [4].

As for `C=CC[C@@H]1C=C(C)C[C@H](C)C[C@H](OC)[C@H]2O[C@@](O)(C(=O)C(=O)N3CCCC[C@H]3C(=O)O[C@H](C(C)=C[C@@H]3CC[C@H](O)[C@H](OC)C3)[C@@H](C)[C@@H](O)CC1=O)[C@@H](C)C[C@@H]2OC`, in experiment [1], the max response is -10%. Further, the Potency in experiment [2] is 7.43 µM (active). For the same compound, the compound was classed as inactive in experiment [3], in experiment [4], in experiment [5] and in experiment [6].
